# Screening data from PubChem BioAssay.
# An excerpt weighted towards active compounds, which were near 0.92% of everything screened.
# AGP1 TOR yeast: modulators of AGP1-GFP expression in yeast TOR pathway, primary screen, cell-based, multiplex flow cytometry, S. cerevisiae, MLPCN library; AID 2066, 2009; hit rate 0.02% among 320,000; 3 h; GFP as percent of DMSO wells; GFP response vs DMSO, % at 10 µM;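 active = GFP response relative to DMSO above a set limit, near screen average plus 3 SD, cut at about 150% in these data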;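 also: median GFP channel fluorescence of the gated AGP1 strain per well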
# LAP4-GFP MLPCN: modulators of LAP4-GFP expression in yeast, primary screen, S. cerevisiae, multiplex flow cytometry, MLPCN library. 3 h; median GFP as percent of DMSO wells. GFP response vs DMSO, % at 10 µM. hit rate 0.34% among 320,000. AID 2023, 2009;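 active = GFP response vs DMSO above a set limit, about the screen mean plus 3 SD, cut at about 150% in these data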
# MEP2-GFP yeast: modulators of MEP2-GFP levels in yeast, primary screen, S. cerevisiae, multiplex flow cytometry, MLPCN library | S. cerevisiae MEP2-GFP strain, 3 h; 100% = DMSO control level | GFP response vs DMSO, % at 10 µM | hit rate 0.51% among 330,000 | AID 2016, 2009;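 active = GFP response versus DMSO above a set limit, roughly screen mean plus 3 SD, cut at about 180% in these data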;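 also: median GFP fluorescence of the barcode-gated MEP2-GFP cells per well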
# CIT2-GFP yeast: modulators of CIT2-GFP expression in yeast, primary screen, S. cerevisiae, GFP fusion, multiplex flow cytometry, MLPCN library; AID 2029, 2009; GFP response vs DMSO, % at 10 µM; S. cerevisiae CIT2-GFP strain, 3 h; 100 means same as DMSO wells; hit rate 0.065% among 320,000;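 active = GFP response relative to DMSO above a set limit, near the screen mean plus 3 SD, cut at about 150% in these data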;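 also: ratio of well median GFP fluorescence to mean of DMSO wells on the plate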
# RPL19A-GFP yeast: RPL19A-GFP expression modulators in yeast, primary screen, cell-based, S. cerevisiae, multiplex flow cytometry, MLPCN; S. cerevisiae RPL19A-GFP strain, 3 h; hits give low values; percent response vs DMSO, % at 10 µM; hit rate 0.3% among 330,000; AID 2025, 2009;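 active = percent response vs DMSO below 50%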;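 also: median channel GFP fluorescence of the barcoded RPL19A-GFP strain; ratio of sample median GFP to plate DMSO average so 100% = DMSO; lower means less RPL19A-GFP as with rapamycin TOR inhibition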
# LAP4 cherry2: LAP4-GFP expression modulators in yeast, confirmation, cell-based, second cherry pick, flow cytometry; S. cerevisiae LAP4-GFP strain, 3 h; hit rate 20% among 590; shares compounds with LAP4-GFP MLPCN; GFP response vs DMSO, % at 10 µM;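 active = GFP signal as percent of the solvent control above about 150%, meaning raised reporter expression, limit read from the data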;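 also: ratio of well median GFP fluorescence to plate DMSO mean so 100% = DMSO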
# MEP2-GFP pick2: modulators of MEP2-GFP levels in yeast, confirmation, S. cerevisiae, flow cytometry GFP, second cherry picks | hit rate 10% among 590 | S. cerevisiae MEP2-GFP strain, 3 h | shares compounds with LAP4-GFP MLPCN | GFP response vs DMSO, % at 10 µM;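 active = GFP signal above 150% of the solvent control wells, that is a rise of more than half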;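 also: median channel GFP fluorescence of all gated yeast cells per well; ratio of median GFP to plate DMSO average so 100% = DMSO level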
# RPL19A GFP CP2: RPL19A-GFP modulators in TOR pathway yeast, confirmation, cell-based, S. cerevisiae, flow cytometry, second cherry pick | shares compounds with LAP4-GFP MLPCN | S. cerevisiae RPL19A-GFP strain, 3 h; hits give low values; 100% means same as DMSO wells | GFP response vs DMSO, % at 10 µM | hit rate 3% among 590;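 active = under 65% GFP response relative to DMSO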;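 also: median GFP channel fluorescence per well over the all cells gate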
# CIT2 GFP CP2: modulators of CIT2-GFP expression in yeast, confirmation, flow cytometry, second cherry pick, single plex. shares compounds with LAP4-GFP MLPCN. S. cerevisiae CIT2-GFP strain, 3 h; DMSO control wells read 100%. GFP response vs DMSO, % at 10 µM. hit rate 8% among 590;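 active = GFP response vs DMSO above about 150%, limit read from the data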;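 also: median green fluorescence per well over all gated yeast cells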
# AGP1 GFP CP2: AGP1-GFP expression modulators, hit retest, confirmation, cell-based, flow cytometry, S. cerevisiae, cherry pick set 2; shares compounds with LAP4-GFP MLPCN; S. cerevisiae AGP1-GFP strain, 3 h; percent response vs DMSO, % at 10 µM; 590 tested, under 10 active;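 active = over 150 percent of DMSO response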;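 also: median GFP channel fluorescence over all cells without mother daughter split; sample median GFP divided by mean DMSO control so 100% equals DMSO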
# s288c autofluor: compound autofluorescence in yeast s288c, dose response, artefact control for yeast TOR pathway GFP screen, s288c strain; shares compounds with LAP4-GFP MLPCN; S. cerevisiae s288c, 520 nm autofluorescence, flow cytometry, 3 h; hits give high values; zero means same as solvent-only cells; 610 tested, under 10 active; fluorescence change (kMESF span) at 33 µM;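 active = fluorescence span over the dose series, or activity score, above about 33, limit read from the data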
# Yeast autofl DR: autofluorescence of compounds in yeast s288c, dose response, artefact control for yeast TOR pathway GFP screen, primary hits, KU SAR, s288c parental; shares compounds with LAP4-GFP MLPCN; S. cerevisiae s288c parental, compound autofluorescence, flow cytometry, 3 h; fluorescence change (span) at 33 µM; 110 tested, under 10 active; AID 488829, 2010;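 active = fluorescence change span, or the activity score built from it, above 25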
# TORC1 bypass gr: wild-type yeast growth inhibition sparing TORC1 bypass cells, mechanism study for yeast TOR pathway GFP screen, BY4741 wild type, TORC1 bypass strain; S. cerevisiae BY4741 spot growth rating, 48-72 h; hits give low values; 120 tested, under 10 active; shares compounds with LAP4-GFP MLPCN; growth rating (0-3) at 30 µM; AID 504456, 2011;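 active = growth rating at most 1 for wild type yeast while the TORC1 bypass strain still grows fully, rated 3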
# Active calls of the source: *; x = no result given; [ ] = another dose, or the depositor's remark.
SMILES,AGP1 TOR yeast,LAP4-GFP MLPCN,MEP2-GFP yeast,CIT2-GFP yeast,RPL19A-GFP yeast,s288c autofluor,others
COc1ccc(CNC(=O)Cn2c(=O)n(CC(=O)N3CCCCC3)c(=O)c3sccc32)cc1,105,97,100,107,102,x,
O=C(NC(=S)NNC(=O)c1ccc(Cl)cc1Cl)c1cccnc1,96,110,184*,100,104,0.91,
O=C1c2ccccc2C(=O)N1OS(=O)(=O)c1ccc(F)cc1,93,157*,102,101,99,1.6,
N#C/C(=C\c1c(Oc2ccccc2Cl)nc2ccccn2c1=O)C(=O)NC1CCS(=O)(=O)C1 (stereo unspecified),82,96,104,98,98,x,
COc1ccc(OCCCC(=O)Nc2nc(-c3ccccn3)cs2)cc1,99,108,100,101,97,x,
CCC(=O)c1cc2c(C)cc(=O)oc2c(C)c1O,100,104,105,103,98,x,
COc1ccc(NC(=O)Cc2nnc(N)s2)cc1,107,103,95,105,103,x,
COc1cc(/C=C2\C(=O)ON=C2c2ccccc2)cc(Br)c1O,89,157*,96,119,92,1.3,
COc1ccc(NC(=O)CSc2nc3c(sc4ccccc43)c(=O)n2CCCN2CCCC2)cc1,97,96,98,101,94,x,
CCCNc1nc(-c2cc(C(=O)Nc3ccccc3)on2)cc(C(C)C)n1,92,115,107,98,98,x,LAP4 cherry2=100;MEP2-GFP pick2=100;RPL19A GFP CP2=94;CIT2 GFP CP2=96;AGP1 GFP CP2=104
CCC(=O)OC1(C)C(=O)C2=COC(c3ccc(OC)cc3)=CC2=C(Br)C1=O (stereo unspecified),45,137,89,57,84,x,
CCn1c(=O)n(CC(=O)Nc2cc(OC)c(OC)c(OC)c2)c(=O)c2ccccc21,97,106,95,95,98,x,
COc1ccc([C@@H]2CC=C(C(=O)O)CN2S(=O)(=O)c2ccc(Cl)cc2)cc1,85,131,83,110,96,x,
CCCn1c(C)cc(C(=O)CN2C(=O)c3ccccc3C2=O)c1C,96,100,135,93,61,x,LAP4 cherry2=96;MEP2-GFP pick2=103;RPL19A GFP CP2=100;CIT2 GFP CP2=99;AGP1 GFP CP2=99
O=[N+]([O-])c1cc(O)c2ncccc2c1,98,169*,104,124,101,0.71,Yeast autofl DR=1.9;TORC1 bypass gr=3
NC(=O)N=Nc1c2[nH]c3ccccc3nc-2c2ccccc12,55,99,93,68,69,x,
CC(=O)c1ccc(N2CCN(C(=O)C3CCN(S(=O)(=O)c4ccc5c(c4)CC(C)N5C(C)=O)CC3)CC2)cc1 (stereo unspecified),109,183*,94,90,86,x,LAP4 cherry2=104;MEP2-GFP pick2=105;RPL19A GFP CP2=100;CIT2 GFP CP2=107;AGP1 GFP CP2=99
O=C1C2C3C=CC(CC3)C2C(=O)N1c1ccccc1[N+](=O)[O-] (stereo unspecified),102,103,102,99,99,x,
CC1=Nc2cc(C(=O)NCC3CCCO3)ccc2Sc2ccc(Br)cc21 (stereo unspecified),101,116,88,92,100,x,
CC(CC(=O)N1CCN(c2cccc(Cl)c2)CC1)S(=O)(=O)c1ccc2c(c1)NC(=O)CO2 (stereo unspecified),114,107,110,112,111,x,
O=C(Oc1ccnc2cc(Cl)ccc12)N1CCCCCC1,185*,135,422*,79,88,0.2,Yeast autofl DR=0.26;TORC1 bypass gr=3
CCOc1c(Br)cc(/C=C(\C#N)C(=O)NC2CC2)cc1OC,112,154*[may fluoresce green],105,95,110,x,LAP4 cherry2=122;MEP2-GFP pick2=115;RPL19A GFP CP2=92;CIT2 GFP CP2=97;AGP1 GFP CP2=95
COc1ccc2cc(C3=CCCCC3)ncc2c1,90,107,96,89,97,x,
CN(C)c1ccc(-c2c(-c3ccc4c(c3)OCO4)noc2-c2ccsc2)cn1,71,155*,88,62,91,x,LAP4 cherry2=103;MEP2-GFP pick2=110;RPL19A GFP CP2=98;CIT2 GFP CP2=106;AGP1 GFP CP2=98
COc1ccc(NC(=O)c2cc(C)cc(C)c2)cc1S(=O)(=O)N1CCCCC1,99,99,128,94,99,x,
SMILES,AGP1 TOR yeast,LAP4-GFP MLPCN,MEP2-GFP yeast,CIT2-GFP yeast,RPL19A-GFP yeast,s288c autofluor,others
Cc1ccc(Cn2c(=N)c(C#N)cc3c(=O)n4cccc(C)c4nc32)cc1,100,95,104,92,94,x,
O=C(c1cccc([N+](=O)[O-])c1)N1CCN(c2ccc(Cl)cc2)CC1,95,86,103,99,103,x,
COc1ccc(-c2cn(Cc3ccc4ccccc4c3)nn2)cc1,78,128,79,90,86,x,
Cc1ccc(S(=O)(=O)N2CCN(CCc3ccccc3)CC2)c(C)c1,102,100,108,104,101,x,
CC(=O)N1c2ccc(S(=O)(=O)N3CCC(C(=O)N4CCN(c5cccc(C(F)(F)F)c5)CC4)CC3)cc2CC1C (stereo unspecified),100,95,102,103,99,x,
COc1cc(N=c2ssnc2Cl)cc(OC)c1,84,151*,90,74,91,1,LAP4 cherry2=114;MEP2-GFP pick2=110;RPL19A GFP CP2=93;CIT2 GFP CP2=121;AGP1 GFP CP2=96
